# Results reported in the supplement of paper PMC6089552.
# Hit rate of the full screen: of about 3,200 compounds, about 300 (9.4%) showed activity. For the sample, actives were picked, then their nearest neighbours and some compounds at random.
# System: A673/TR/shEF
# Assay: cell viability (LOESS-normalised, relative to median of negative controls) (log2 ratio); higher = more viable cells (less compound effect), active = hit call of the paper (over 3 MAD below the median)
# Conditions: treatment time: 72 h
# Procedure, shortened: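 For three days, A673/TR/shEF Ewing sarcoma cells in 384-well plates (1,500 per well) were treated with library compounds at two or more concentrations or with DMSO controls, after doxycycline had been added or withheld 24 h beforehand to induce EWS-FLI1 shRNA knockdown. Viability was read by CellTiter-Glo luminescence on an Envision reader. The data were LOESS-corrected per plate, divided by the median of negative controls and log2-transformed.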
# [1] = 0.25 µM, library screen: screen1, EWS-FLI1 expression: high (no doxycycline)
# [2] = 0.25 µM, library screen: screen1, EWS-FLI1 expression: low (doxycycline-induced shRNA knockdown)
# [3] = 2.5 µM, library screen: screen1, EWS-FLI1 expression: high (no doxycycline)
# [4] = 2.5 µM, library screen: screen1, EWS-FLI1 expression: low (doxycycline-induced shRNA knockdown)
# [5] = 0.25 µM, library screen: screen2, EWS-FLI1 expression: high (no doxycycline)
# [6] = 0.25 µM, library screen: screen2, EWS-FLI1 expression: low (doxycycline-induced shRNA knockdown)
# [7] = 2.5 µM, library screen: screen2, EWS-FLI1 expression: high (no doxycycline)
# [8] = 2.5 µM, library screen: screen2, EWS-FLI1 expression: low (doxycycline-induced shRNA knockdown)
# [9] = 0.103 µM, library screen: screen3, EWS-FLI1 expression: high (no doxycycline)
# [10] = 0.103 µM, library screen: screen3, EWS-FLI1 expression: low (doxycycline-induced shRNA knockdown)
# [11] = 0.308 µM, library screen: screen3, EWS-FLI1 expression: high (no doxycycline)
# [12] = 0.308 µM, library screen: screen3, EWS-FLI1 expression: low (doxycycline-induced shRNA knockdown)
# [13] = 0.926 µM, library screen: screen3, EWS-FLI1 expression: high (no doxycycline)
# [14] = 0.926 µM, library screen: screen3, EWS-FLI1 expression: low (doxycycline-induced shRNA knockdown)
# [15] = 2.8 µM, library screen: screen3, EWS-FLI1 expression: high (no doxycycline)
# [16] = 2.8 µM, library screen: screen3, EWS-FLI1 expression: low (doxycycline-induced shRNA knockdown)
# [17] = 8.3 µM, library screen: screen3, EWS-FLI1 expression: high (no doxycycline)
# [18] = 8.3 µM, library screen: screen3, EWS-FLI1 expression: low (doxycycline-induced shRNA knockdown)
# [19] = 25 µM, library screen: screen3, EWS-FLI1 expression: high (no doxycycline)
# [20] = 25 µM, library screen: screen3, EWS-FLI1 expression: low (doxycycline-induced shRNA knockdown)
# [21] = 0.025 µM, library screen: screen1, EWS-FLI1 expression: high (no doxycycline)
# [22] = 0.025 µM, library screen: screen1, EWS-FLI1 expression: low (doxycycline-induced shRNA knockdown)
# [23] = 25 µM, library screen: screen1, EWS-FLI1 expression: high (no doxycycline)
# [24] = 25 µM, library screen: screen1, EWS-FLI1 expression: low (doxycycline-induced shRNA knockdown)
smiles,measurement,setting,value
COC(=O)C(C(C)=O)C(C)=O,cell viability (log2),[1],0.0323 (inactive)
same,cell viability (log2),[2],0.0334 (inactive)
same,cell viability (log2),[3],0.0258 (inactive)
same,cell viability (log2),[4],0.125 (inactive)
CC(/C=C/C=C(\C)c1cc(C(C)(C)C)cc(C(C)(C)C)c1)=C\C(=O)O,cell viability (log2),[5],0.134 (inactive)
same,cell viability (log2),[6],0.0751 (inactive)
same,cell viability (log2),[7],0.0952 (inactive)
same,cell viability (log2),[8],0.134 (inactive)
C=CCNC(=O)c1ccc(CN(c2cccc(Cl)c2)S(C)(=O)=O)cc1,cell viability (log2),[1],0.0663 (inactive)
same,cell viability (log2),[2],0.0926 (inactive)
same,cell viability (log2),[3],0.107 (inactive)
same,cell viability (log2),[4],0.133 (inactive)
O=C(O)c1c2ccccc2cc2ccccc12,cell viability (log2),[1],0.0833 (inactive)
same,cell viability (log2),[2],0.174 (inactive)
same,cell viability (log2),[3],0.112 (inactive)
same,cell viability (log2),[4],0.125 (inactive)
NCCC(=O)c1ccccc1N,cell viability (log2),[1],0.0986 (inactive)
same,cell viability (log2),[2],0.0335 (inactive)
same,cell viability (log2),[3],0.167 (inactive)
same,cell viability (log2),[4],0.184 (inactive)
C[N+](C)(C)CCC(=O)c1cccc2ccccc12,cell viability (log2),[5],-0.0772 (active)
same,cell viability (log2),[6],0.0591 (inactive)
same,cell viability (log2),[7],-0.524 (active)
same,cell viability (log2),[8],-0.0126 (inactive)
COC(=O)C[C@H]1C(C)(C)C(OC(C)=O)[C@]2(O)C=C3C(CC[C@]4(C)C3CC(=O)O[C@H]4c3ccoc3)C1(C)C2=O (some centres not stated),cell viability (log2),[1],0.102 (inactive)
same,cell viability (log2),[2],0.114 (inactive)
same,cell viability (log2),[3],0.0649 (inactive)
same,cell viability (log2),[4],0.0874 (inactive)
C[C@H](Cc1ccccc1)Nc1ncnc2c1ncn2[C@@H]1O[C@H](CO)[C@H](O)C1O (some centres not stated),cell viability (log2),[5],0.0269 (inactive)
same,cell viability (log2),[6],0.14 (inactive)
same,cell viability (log2),[7],0.0399 (inactive)
same,cell viability (log2),[8],0.136 (inactive)
COc1ccc(C[C@@H](N)C(=O)N[C@H]2[C@@H](O)[C@H](n3cnc4c(N(C)C)ncnc43)O[C@@H]2CO)cc1,cell viability (log2),[1],0.0185 (inactive)
same,cell viability (log2),[2],-0.00341 (inactive)
same,cell viability (log2),[3],-1.82 (active)
same,cell viability (log2),[4],-2 (active)
COc1nc(N)nc2c1ncn2[C@@H]1O[C@H](CO)[C@@H](O)[C@@H]1O,cell viability (log2),[9],-0.0331 (inactive)
same,cell viability (log2),[10],0.0967 (inactive)
same,cell viability (log2),[11],0.111 (inactive)
same,cell viability (log2),[12],0.1 (inactive)
same,cell viability (log2),[13],0.0614 (inactive)
same,cell viability (log2),[14],0.133 (inactive)
same,cell viability (log2),[15],0.0686 (inactive)
same,cell viability (log2),[16],0.0525 (inactive)
same,cell viability (log2),[17],0.0218 (inactive)
same,cell viability (log2),[18],0.0206 (inactive)
same,cell viability (log2),[19],0.0232 (inactive)
same,cell viability (log2),[20],0.121 (inactive)
CN1/C(=C(\O)Nc2ccccn2)C(=O)c2ccccc2S1(=O)=O,cell viability (log2),[9],0.0972 (inactive)
same,cell viability (log2),[10],0.122 (inactive)
same,cell viability (log2),[1],-0.035 (inactive)
same,cell viability (log2),[2],0.0628 (inactive)
same,cell viability (log2),[5],0.14 (inactive)
same,cell viability (log2),[6],0.0798 (inactive)
same,cell viability (log2),[11],0.121 (inactive)
same,cell viability (log2),[12],0.145 (inactive)
same,cell viability (log2),[13],0.194 (inactive)
same,cell viability (log2),[14],0.0843 (inactive)
same,cell viability (log2),[3],0.139 (inactive)
same,cell viability (log2),[4],0.148 (inactive)
same,cell viability (log2),[7],0.135 (inactive)
same,cell viability (log2),[8],0.0591 (inactive)
same,cell viability (log2),[15],0.173 (inactive)
same,cell viability (log2),[16],0.0997 (inactive)
same,cell viability (log2),[17],0.146 (inactive)
same,cell viability (log2),[18],0.0703 (inactive)
same,cell viability (log2),[19],0.152 (inactive)
same,cell viability (log2),[20],0.0778 (inactive)
Nc1nc(Nc2ccccc2)nc2c1ncn2C1O[C@H](CO)[C@@H](O)[C@H]1O (some centres not stated),cell viability (log2),[5],0.161 (inactive)
same,cell viability (log2),[6],0.05 (inactive)
same,cell viability (log2),[7],0.213 (inactive)
same,cell viability (log2),[8],-0.0193 (inactive)
Nc1cccc(-c2cc3c(Oc4cccc(O)c4)ncnc3[nH]2)c1,cell viability (log2),[9],0.136 (inactive)
same,cell viability (log2),[10],0.0102 (inactive)
same,cell viability (log2),[11],0.0422 (inactive)
same,cell viability (log2),[12],0.0346 (inactive)
same,cell viability (log2),[13],0.0247 (inactive)
same,cell viability (log2),[14],0.00411 (inactive)
same,cell viability (log2),[15],-0.00369 (inactive)
same,cell viability (log2),[16],0.0285 (inactive)
same,cell viability (log2),[17],-0.0241 (inactive)
same,cell viability (log2),[18],0.0796 (inactive)
same,cell viability (log2),[19],-0.494 (active)
same,cell viability (log2),[20],-0.321 (active)
O=C(O)C1(O)C[C@@H](O)C(O)[C@H](O)C1 (some centres not stated),cell viability (log2),[1],0.068 (inactive)
same,cell viability (log2),[2],-0.0312 (inactive)
same,cell viability (log2),[3],0.121 (inactive)
same,cell viability (log2),[4],-0.0156 (inactive)
CC(=O)O[C@H]1C[C@@H](OC(C)=O)C(C)(C)[C@@H]2C[C@@H](OC(C)=O)[C@]3(C)[C@H](CC[C@@]4(C)[C@H](c5ccoc5)OC(=O)[C@H]5O[C@@]534)[C@@]12C,cell viability (log2),[1],-0.0343 (inactive)
same,cell viability (log2),[2],0.0186 (inactive)
same,cell viability (log2),[3],0.075 (inactive)
same,cell viability (log2),[4],0.143 (inactive)
N#CC(C#N)=C(N)/C(C#N)=C/c1cc(O)c(O)c(O)c1,cell viability (log2),[21],0.289
same,cell viability (log2),[22],-0.0659 (inactive)
same,cell viability (log2),[1],0.296
same,cell viability (log2),[2],-0.0126 (inactive)
same,cell viability (log2),[5],0.21 (inactive)
same,cell viability (log2),[6],0.0773 (inactive)
same,cell viability (log2),[3],-0.312 (active)
same,cell viability (log2),[4],0.0388 (inactive)
same,cell viability (log2),[7],0.23 (inactive)
same,cell viability (log2),[8],0.0527 (inactive)
same,cell viability (log2),[23],-0.175 (active)
same,cell viability (log2),[24],0.0813 (inactive)
COc1cc(/C=C(\C#N)C(N)=O)cc(CSc2nc3ccccc3s2)c1O,cell viability (log2),[21],0.119 (inactive)
same,cell viability (log2),[22],0.0154 (inactive)
same,cell viability (log2),[1],0.2 (inactive)
same,cell viability (log2),[2],-0.0796 (inactive)
same,cell viability (log2),[3],0.0235 (inactive)
same,cell viability (log2),[4],0.0635 (inactive)
same,cell viability (log2),[23],-0.058 (inactive)
same,cell viability (log2),[24],-0.0713 (inactive)
N#CC(C#N)=C(N)/C(C#N)=C/c1ccc(O)cc1,cell viability (log2),[5],0.137 (inactive)
same,cell viability (log2),[6],0.116 (inactive)
same,cell viability (log2),[7],0.199 (inactive)
same,cell viability (log2),[8],0.0447 (inactive)
N#CC(C#N)=C(N)/C(C#N)=C/c1ccc2[nH]ccc2c1,cell viability (log2),[21],0.369
same,cell viability (log2),[22],0.0769 (inactive)
same,cell viability (log2),[1],0.269 (inactive)
same,cell viability (log2),[2],0.0358 (inactive)
same,cell viability (log2),[3],-0.421 (active)
same,cell viability (log2),[4],0.0519 (inactive)
same,cell viability (log2),[23],-0.203 (active)
same,cell viability (log2),[24],0.0138 (inactive)
CC(=O)Oc1ccc(O)cc1,cell viability (log2),[1],-0.0255 (inactive)
same,cell viability (log2),[2],0.056 (inactive)
same,cell viability (log2),[3],0.0239 (inactive)
same,cell viability (log2),[4],0.00436 (inactive)
COC1=CC(=O)OC(CCc2ccc(OC)c(OC)c2)C1 (configuration not stated),cell viability (log2),[1],0.144 (inactive)
same,cell viability (log2),[2],-0.00163 (inactive)
same,cell viability (log2),[3],0.181 (inactive)
same,cell viability (log2),[4],0.0406 (inactive)
COc1cc2occ(-c3ccc(O)cc3)c(=O)c2c(OC)c1O,cell viability (log2),[1],0.0883 (inactive)
same,cell viability (log2),[2],0.0895 (inactive)
same,cell viability (log2),[3],0.108 (inactive)
same,cell viability (log2),[4],0.0533 (inactive)
O=c1cccc2cc(O)c(O)c(O)c2c1O,cell viability (log2),[1],-0.000737 (inactive)
same,cell viability (log2),[2],-0.0453 (inactive)
same,cell viability (log2),[3],0.0367 (inactive)
same,cell viability (log2),[4],0.0294 (inactive)
COc1cc(OC)c2c(=O)c(OC)c(-c3ccc(OC)c(OC)c3)oc2c1,cell viability (log2),[1],0.019 (inactive)
same,cell viability (log2),[2],0.0595 (inactive)
same,cell viability (log2),[3],0.0902 (inactive)
same,cell viability (log2),[4],-0.0343 (inactive)
O=C1Cc2c([nH]c3ccc(Br)cc23)-c2ccccc2N1,cell viability (log2),[5],0.148 (inactive)
same,cell viability (log2),[6],0.0907 (inactive)
same,cell viability (log2),[7],0.128 (inactive)
same,cell viability (log2),[8],0.118 (inactive)
O=C1Cc2c([nH]c3ccc([N+](=O)[O-])cc23)-c2ccccc2N1,cell viability (log2),[5],0.0426 (inactive)
same,cell viability (log2),[6],0.0802 (inactive)
same,cell viability (log2),[7],-0.122 (active)
same,cell viability (log2),[8],-0.312 (active)
